Publication PMC4081663, “Single-Nucleotide Mutation Matrix of NF-κB”

Biological target: NF-kB p50 homodimer (Homo sapiens, UniProt P19838 1-433)
Test: bimolecular dsDNA microarray; Bimolecular dsDNA microarray on aldehyde glass; probes annealed in 10 mM Tris-HCl pH 8.0, 100 mM NaCl, 1 mM EDTA; binding buffer and temperature as in ref 16, not stated; high values mean tight binding
Details: protein: commercial; tags: Cy3-labeled for microarray; chain copies: 2; label: 5' amino linker to the slide; dsDNA, one strand shown

Chain of NF-kB p50 homodimer (P19838 1-433): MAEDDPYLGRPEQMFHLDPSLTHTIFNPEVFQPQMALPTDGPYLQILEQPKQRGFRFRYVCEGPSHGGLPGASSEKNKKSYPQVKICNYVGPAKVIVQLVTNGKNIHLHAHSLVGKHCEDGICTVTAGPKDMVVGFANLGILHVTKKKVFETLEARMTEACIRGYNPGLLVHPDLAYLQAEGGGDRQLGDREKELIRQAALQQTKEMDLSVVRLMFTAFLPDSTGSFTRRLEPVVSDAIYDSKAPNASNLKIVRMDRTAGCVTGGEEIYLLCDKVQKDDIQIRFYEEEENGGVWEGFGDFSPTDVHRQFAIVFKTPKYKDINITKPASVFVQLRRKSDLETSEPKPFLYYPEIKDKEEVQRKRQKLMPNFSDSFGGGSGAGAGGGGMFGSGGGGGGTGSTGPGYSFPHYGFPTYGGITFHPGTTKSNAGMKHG

GGGACTTACC was tested. Which binding signal did it give?
The binding signal was 25.4 a.u.

Which binding signal does the source give for GGGAATTTCC here?
Its binding signal is 57.5 a.u.

Which binding signal does the source give for GCGACTTTCC here?
Its binding signal is 12.5 a.u.

For GGTACTTTCC, which binding signal is on record?
The binding signal was 46.1 a.u.

With GGGACTTTCG as the sequence, how does the binding signal read?
Its binding signal is 24.6 a.u.

With CGGACTTTCC as the sequence, how does the binding signal read?
The binding signal was 19.8 a.u.

Which binding signal does the source give for GGGACTTTCC here?
Its binding signal is 52.8 a.u.

With GGGGCTTTCC as the sequence, how does the binding signal read?
The binding signal was 49.7 a.u.

GGGTCTTTCC was tested. Which binding signal did it give?
Its binding signal is 28.6 a.u.

GGGACATTCC was tested. Which binding signal did it give?
The binding signal was 26.5 a.u.

How did the binding signal turn out when GGCACTTTCC was run?
Its binding signal is 19.2 a.u.

For GGGAGTTTCC, which binding signal is on record?
Its binding signal is 55.8 a.u.

With GGGACTTTTC as the sequence, how does the binding signal read?
The binding signal was 29.6 a.u.

How did the binding signal turn out when GGGACCTTCC was run?
The binding signal was 19.8 a.u.

GGGACGTTCC was tested. Which binding signal did it give?
Its binding signal is 25 a.u.

With GGGACTTTCA as the sequence, how does the binding signal read?
The binding signal was 24.7 a.u.

GGAACTTTCC was tested. Which binding signal did it give?
Its binding signal is 31.4 a.u.

For GGGATTTTCC, which binding signal is on record?
The binding signal was 58.5 a.u.

GGGACTTCCC was tested. Which binding signal did it give?
Its binding signal is 60.9 a.u.

GGGACTTTAC was tested. Which binding signal did it give?
Its binding signal is 38.1 a.u.

With GAGACTTTCC as the sequence, how does the binding signal read?
The binding signal was 16.7 a.u.

How did the binding signal turn out when GTGACTTTCC was run?
Its binding signal is 20.4 a.u.

For GGGACTCTCC, which binding signal is on record?
Its binding signal is 24.8 a.u.

Which binding signal does the source give for TGGACTTTCC here?
Its binding signal is 22.8 a.u.

How did the binding signal turn out when GGGACTTTGC was run?
The binding signal was 22.9 a.u.

For GGGACTTGCC, which binding signal is on record?
The binding signal was 18.8 a.u.

Which binding signal does the source give for GGGCCTTTCC here?
Its binding signal is 20.5 a.u.

How did the binding signal turn out when GGGACTGTCC was run?
The binding signal was 32.4 a.u.

Which binding signal does the source give for GGGACTTTCT here?
Its binding signal is 20.2 a.u.

Which binding signal does the source give for GGGACTATCC here?
Its binding signal is 20 a.u.

With AGGACTTTCC as the sequence, how does the binding signal read?
The binding signal was 21.1 a.u.
